Values without a mark were called inactive. Inconclusive results are not listed. Where a call stands in place of a potency, no number is given. Active and inactive are the calls of the source. Unless noted, calls follow the shape of the dose curve; as a rule, active = well fitted curve in the direction sought with a large enough effect in the repeat runs; inconclusive = weak or mixed curves; inactive = no such curve, though single readings can be large; an effect the other way counts as inactive or inconclusive.
Experiments:
[1] = qHTS assay for small molecules that induce genotoxicity in human embryonic kidney cells expressing luciferase-tagged ATAD5 (AID 651632); also: nearly all actives have a fitted effect of over 15% in size
In short: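 A rise in luciferase signal from ATAD5-tagged HEK293T cells marks genetic stress. Cells were exposed to compounds for 16 hr at 37C, 5% CO2, then luciferase was quantified after a 30 min room-temperature incubation with Amplite.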

[2] = qHTS assay for small molecules that induce genotoxicity in human embryonic kidney cells expressing luciferase-tagged ATAD5 - cell viability (AID 651634; calls by dose curve; also: nearly all actives have a fitted effect of over 25% in size; also: potency is read from the fitted curve at half-maximal effect)
In short: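 Cytotoxicity counter-readout: after 15.5 hr compound treatment at 37C, live-cell protease activity in ATAD5-luciferase HEK293T cells measured by CellTiter-Fluor fluorescence, 30 min development at 37C.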

[3] = qHTS assay for small molecule disruptors of the mitochondrial membrane potential - cell viability (AID 720634; calls by dose curve;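 also: human HepG2 liver cancer cells; series mostly up to about 83 µM; nearly all actives have a fitted effect of over 20% in size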)
In short: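 Cytotoxicity was quantified from ATP content by CellTiter-Glo luminescence in the same wells as the MMP dye read-out. HepG2 (2,000 cells/well) were plated overnight and exposed to compounds for 1 hr at 37 C.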

[4] = qHTS assay for small molecule disruptors of the mitochondrial membrane potential (AID 720635)
In short: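 HepG2 cells (2,000/well) attached overnight at 37C, then took compound for 1 hr at 37C, 5% CO2. Mito-MPS dye was added for 30 min; fluorescence was read at 490/535 nm (monomers) and 540/590 nm (aggregates).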

[5] = qHTS assay to test for compound auto fluorescence at 590 nm (red) in HepG2 cells (AID 720674)
In short: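 Rose Bengal sodium served as the red fluorophore standard. HepG2 monolayers (overnight attachment, MEM with 10% FBS) were exposed to test compounds for 1 hr at 37 C and read at Ex 540/Em 590 nm.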

[6] = qHTS assay to test for compound auto fluorescence at 535 nm (green) in HepG2 cells (AID 720675)
[7] = qHTS assay to test for compound auto fluorescence at 460 nm (blue) in HEK293 cells (AID 720678)
In short: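 HEK293 cells (2,000/well, medium with 10% dialyzed FBS) attached 4-5 hr, then exposed to compound overnight at 37C, 5% CO2. Blue fluorescence read at 405/460 nm, with triamterene as reference fluorophore.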

[8] = qHTS assay to test for compound auto fluorescence at 590 nm (red) in HEK293 cells (AID 720679)
In short: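 HEK293 cells (2,000/well, 10% dialyzed FBS) attached 4-5 hr, then dosed with compound or DMSO and incubated overnight at 37C, 5% CO2. Red fluorescence read at 540/590 nm, Rose Bengal sodium as reference fluorophore.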

[9] = qHTS assay to test for compound auto fluorescence at 535 nm (green) in HEK293 cells (AID 720680)
[10] = qHTS assay to test for compound auto fluorescence at 460 nm (blue) in HEK293 cell free culture (AID 720681)
In short: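 Test compounds were pinned into cell-free culture medium (DMEM with 10% FBS) and fluorescence was read directly at Ex/Em 405/460 nm. Signals were expressed as fluorescence equivalents of triamterene, with DMSO vehicle as control.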

[11] = qHTS assay to test for compound auto fluorescence at 535 nm (green) in HEK293 cell free culture (AID 720682)
In short: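 Each library compound, or DMSO control, is added by pintool to medium alone, comprising DMEM and 10% FBS. Emission at 535 nm following 485 nm excitation is quantified against fluorescein.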

[12] = qHTS assay to test for compound auto fluorescence at 590 nm (red) in HEK293 cell free culture (AID 720683)
In short: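 Tox21 10K library compounds were pinned into cell-free DMEM with 10% FBS and fluorescence was read at excitation 540 nm. Activity is expressed as Rose Bengal sodium equivalency.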

[13] = qHTS assay to test for compound auto fluorescence at 590 nm (red) in HepG2 cell free culture (AID 720684)
In short: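 Readout: intrinsic compound fluorescence at 590 nm emission after 540 nm excitation, scaled to Rose Bengal sodium. Matrix was cell-free MEM with 10% FBS; DMSO vehicle wells served as control.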

[14] = qHTS assay to test for compound auto fluorescence at 460 nm (blue) in HepG2 cell free culture (AID 720685)
In short: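 Cell-free plates of MEM plus 10% FBS received 23 nL compound or DMSO vehicle; blue-channel (405/460 nm) intensity scored against triamterene as reference fluorophore.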

[15] = qHTS assay to test for compound auto fluorescence at 535 nm (green) in HepG2 cell free culture (AID 720686)
[16] = qHTS assay to test for compound auto fluorescence at 460 nm (blue) in HepG2 cells (AID 720687)
In short: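 Cells (2,000/well in MEM with 10% FBS) attached overnight at 37 C, then were exposed to compound or DMSO for 1 hr at 37 C, 5% CO2. Fluorescence read at Ex/Em 405/460 nm, expressed as triamterene-equivalent signal.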

[17] = qHTS assay for small molecule agonists of the p53 signaling pathway - cell viability (AID 651633; calls by dose curve;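 also: p53RE-bla HCT reporter cells with a stable beta-lactamase p53 reporter; series mostly up to about 83 µM; nearly all actives have a fitted effect of over 30% in size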)
In short: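 p53RE-bla cells, seeded at 4,000 per well and rested 5 h at 37 C/5% CO2, received compounds in DMSO for 16 h at 37 C. CellTiter-Glo was then added, and luminescence was read after 30 min at room temperature to gauge cytotoxicity.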

[18] = target: Glucocorticoid receptor (Homo sapiens) (UniProt P04150); assay: qHTS assay to identify small molecule agonists of the glucocorticoid receptor (GR) signaling pathway (AID 720691; active = well fitted activation curve with a large enough effect in the signal ratio in the repeat runs, not every such curve was filed as active; the % refers to the signal ratio)
Sequence of Glucocorticoid receptor (Homo sapiens) (P04150 whole entry, looked up): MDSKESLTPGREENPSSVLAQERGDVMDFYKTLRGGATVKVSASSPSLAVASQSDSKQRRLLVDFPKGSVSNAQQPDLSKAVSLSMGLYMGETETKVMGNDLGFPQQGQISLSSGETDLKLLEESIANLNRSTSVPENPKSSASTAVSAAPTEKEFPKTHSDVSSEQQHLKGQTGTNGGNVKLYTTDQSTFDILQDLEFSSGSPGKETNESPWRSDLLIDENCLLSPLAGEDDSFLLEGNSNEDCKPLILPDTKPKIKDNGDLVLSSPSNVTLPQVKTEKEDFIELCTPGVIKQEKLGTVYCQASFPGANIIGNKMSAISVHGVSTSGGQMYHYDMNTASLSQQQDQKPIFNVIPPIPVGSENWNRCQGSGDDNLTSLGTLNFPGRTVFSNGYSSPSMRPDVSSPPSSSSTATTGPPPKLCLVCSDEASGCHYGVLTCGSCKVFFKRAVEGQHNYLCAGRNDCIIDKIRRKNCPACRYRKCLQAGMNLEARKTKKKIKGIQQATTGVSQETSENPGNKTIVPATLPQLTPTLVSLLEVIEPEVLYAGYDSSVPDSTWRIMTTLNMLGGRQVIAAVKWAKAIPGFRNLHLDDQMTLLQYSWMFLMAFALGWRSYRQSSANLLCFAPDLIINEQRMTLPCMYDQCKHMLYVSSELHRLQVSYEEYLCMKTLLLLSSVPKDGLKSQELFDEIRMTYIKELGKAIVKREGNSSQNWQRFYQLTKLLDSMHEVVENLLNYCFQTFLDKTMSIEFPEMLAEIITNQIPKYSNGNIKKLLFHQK
In short: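 Agonist-mode qHTS in HeLa cells stably expressing a glucocorticoid-response-element beta-lactamase reporter. Fluorescence intensity read with FRET substrate (2 h, room temperature) after 18 h compound treatment at 37 C.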

[19] = target: Glucocorticoid receptor (Homo sapiens) (UniProt P04150); assay: qHTS assay to identify small molecule antagonists of the glucocorticoid receptor (GR) signaling pathway (AID 720692; active = well fitted inhibition curve with a large enough effect in the signal ratio in the repeat runs, not every such curve was filed as active; the % refers to the signal ratio)
In short: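 Inhibition of dexamethasone-driven (5 nM final) beta-lactamase expression was measured in GRE-reporter HeLa cells over 18 h at 37C. Fluorescence was read after 2 h with the B/G FRET substrate at room temperature.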

CNC1CCCN(c2c(F)cc3c(=O)c(C(=O)O)cn(C4CC4)c3c2OC)C1 (stereo not given)
Potency [1]: inactive | Potency [2]: inactive | outcome [3]: inactive | Potency [4]: inactive | outcome [5]: inactive | outcome [6]: inactive | Potency [7]: inactive | outcome [8]: inactive | outcome [9]: inactive | Potency [10]: inactive | outcome [11]: inactive | outcome [12]: inactive | outcome [13]: inactive | Potency [14]: inactive | outcome [15]: inactive | Potency [16]: inactive

COc1cc(C(C)=O)ccc1OCCCN1CCC(c2noc3cc(F)ccc23)CC1
Potency [17]: inactive | Potency [2]: inactive | outcome [3]: inactive | outcome [5]: inactive | outcome [6]: inactive | Potency [7]: inactive | outcome [8]: inactive | Potency [10]: inactive | outcome [11]: inactive | outcome [12]: inactive | outcome [13]: inactive | Potency [14]: inactive | outcome [15]: inactive | Potency [16]: inactive | Potency [18]: inactive

CC(=O)NNC(C)=O
Potency [17]: inactive | Potency [2]: inactive | outcome [3]: inactive | outcome [6]: inactive | Potency [7]: inactive | outcome [8]: inactive | outcome [9]: inactive | Potency [10]: inactive | outcome [11]: inactive | outcome [13]: inactive | Potency [14]: inactive | outcome [15]: inactive | Potency [16]: inactive | Potency [18]: inactive

COc1cc(S(=O)(=O)Nc2ccccc2)c(OC)cc1N
Potency [17]: inactive | Potency [2]: inactive | outcome [3]: inactive | outcome [5]: inactive | outcome [6]: inactive | Potency [7]: inactive | outcome [8]: inactive | Potency [10]: inactive | outcome [11]: inactive | outcome [12]: inactive | outcome [13]: inactive | Potency [16]: inactive | Potency [18]: inactive | Potency [19]: inactive

Cc1ccccc1S(N)(=O)=O
Potency [17]: inactive | Potency [2]: inactive | outcome [3]: inactive | outcome [5]: inactive | outcome [6]: inactive | Potency [7]: inactive | outcome [8]: inactive | outcome [9]: inactive | Potency [10]: inactive | outcome [11]: inactive | outcome [12]: inactive | outcome [13]: inactive | Potency [14]: inactive | outcome [15]: inactive | Potency [16]: inactive | Potency [18]: inactive

Cc1ccc2c(c1)CCCN2
Potency [1]: inactive | Potency [2]: inactive | outcome [3]: inactive | Potency [4]: inactive | outcome [5]: inactive | outcome [6]: inactive | Potency [7]: inactive | outcome [8]: inactive | outcome [9]: inactive | Potency [10]: inactive | outcome [11]: inactive | outcome [13]: inactive | Potency [14]: inactive | outcome [15]: inactive | Potency [16]: inactive | Potency [18]: inactive | Potency [19]: inactive

CO[C@@H]1[C@@H](OC)[C@H](C)[C@@](O)(CC(=O)O)O[C@H]1[C@H](C)[C@H]1O[C@@]2(CC[C@@](C)([C@H]3CC[C@@](C)([C@@H]4O[C@@H]([C@H]5O[C@](C)(O)[C@H](C)C[C@@H]5C)C[C@@H]4OC4C[C@H](OC)[C@@H](OC)[C@H](C)O4)O3)O2)C[C@H](O)[C@H]1C (stereo not given in full)
Potency [17]: inactive | Potency [2]: 1.19 µM (active) | outcome [3]: inactive | outcome [5]: inactive | outcome [6]: inactive | Potency [7]: inactive | outcome [8]: inactive | outcome [9]: inactive | Potency [10]: inactive | outcome [11]: inactive | outcome [12]: inactive | outcome [13]: inactive | Potency [14]: inactive | outcome [15]: inactive | Potency [16]: inactive | Potency [18]: inactive

O=C(CCS)OCC(COC(=O)CCS)(COC(=O)CCS)COC(=O)CCS
Potency [17]: inactive | outcome [3]: inactive | outcome [5]: inactive | outcome [6]: inactive | outcome [8]: inactive | outcome [9]: inactive | Potency [10]: inactive | outcome [11]: inactive | outcome [12]: inactive | outcome [13]: inactive | outcome [15]: inactive | Potency [16]: inactive | Potency [18]: inactive | Potency [19]: inactive

CCN(CC)C(=O)/C(C#N)=C/c1cc(O)c(O)c([N+](=O)[O-])c1
Potency [17]: inactive | Potency [2]: 26.6 µM (active) | outcome [5]: inactive | outcome [6]: inactive | Potency [7]: inactive | outcome [8]: inactive | outcome [9]: inactive | Potency [10]: inactive | outcome [11]: inactive | outcome [13]: inactive | Potency [14]: inactive | outcome [15]: inactive | Potency [16]: inactive
